Source: PubChem (Johns Hopkins Ion Channel Center)
KCNQ2 block: rat KCNQ2 potassium channel inhibitors, primary screen, cell-based, CHO-K1, FluxOR thallium flux, B-score | AID 2156, 2009 | B-score at 10 µM | 20 min; hits give low values | 310,000 compounds, 1.1% hits;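 active = fluorescence ratio B-score at most minus 3 library SDs, with starting brightness B-score within 2 library SDs, cut at about -5.5 in these data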
KCNQ2 enhance: potentiators of rat KCNQ2 potassium channel. B-score at 10 µM. AID 2239, 2010. Potassium voltage-gated channel subfamily KQT member 2 (Rattus norvegicus), O88943. 310,000 compounds, 0.54% hits. CHO-K1 KCNQ2, FluxOR thallium flux fluorescence; hits give high values;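 active = fluorescence ratio B-score at least 3 SD of library B-scores, with initial fluorescence B-score within 3 of them, cut at about 5.3 in these data; same plate scores as AID 2156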;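 note: B-score of peak minus minimum over baseline fluorescence ratio after K+ and Tl+ stimulus; positive B-score means potentiation of KCNQ2 with more thallium influx and brighter signal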
Active calls of the source: *; i = inactive; . = no result given. A selection: hits, their analogues and other compounds. The true share with any hit is near 1.6%.

SMILES	KCNQ2 block	KCNQ2 enhance
N#Cc1nc(Cc2cccc3ccccc23)oc1N1CCOCC1	i	0.03
CC(=O)Nc1ccc(/C(C)=N/Nc2nc(N3CCOCC3)nc(N3CCOCC3)n2)cc1	i	.
CCCN(CC1CC1)C(=O)CSc1ncnc2sc(C)c(C)c12	-6.3*	-6.3
CCC1CCCCN1C(=O)COc1ccc(F)cc1 (centres undefined)	i	0.05
COc1ccccc1CN(C)C(=O)c1sccc1-c1ccccc1	-6.5*	-6.5
COc1cccc(-n2c(SCC(=O)NCc3cccs3)nc3ccccc3c2=O)c1	i	.
Cc1cc([N+](=O)[O-])ccc1NC(=O)CSc1nnc(C)n1C	i	1.2
c1ccc2c(c1)CC(CN1CCNCC1)O2 (centres undefined)	i	.
COc1cc(/C=C2/CC(C)OC2=O)c([N+](=O)[O-])cc1OC (centres undefined)	i	0.26
COc1ccc(C(=O)NNC(=O)COc2ccc(Cl)cc2C)cc1S(=O)(=O)N1CCOCC1	-5.6*	-5.6
CC(C)CNC(=O)COC(=O)C1c2ccccc2Oc2ccccc21	i	0.37
O=S(=O)(Nc1cccnc1)c1ccc(Br)c2ccccc12	i	0.25
Cc1cc(C)n(C(C[N+](=O)[O-])c2ccc(Cl)cc2)n1 (centres undefined)	-10*	-10
COc1ccc(OC)c(NC(=O)c2cccnc2Sc2ccccc2)c1	i	0.76
CSc1ccccc1NC(=O)Nc1cccc(Cl)c1C	i	0.05
Cc1ccc(-c2cc(C(=O)NCc3ccccn3)c3ccccc3n2)cc1C	-6.1*	-6.1
O=C(c1cccs1)N1CCN(c2nnc(-c3ccccc3)c3ccccc23)CC1	-5.9*	-5.9
COc1cccc(NC(=O)CN(C)C(C)C(=O)Nc2ccc(S(=O)(=O)N3CCCC3)cc2)c1 (centres undefined)	i	0.25
C=CCC1(C#N)C(SC)=NC2=C(C(=O)CC(C)(C)C2)C1c1ccc(Br)cc1 (centres undefined)	-6.6*	-6.6
CC(=O)N1CCc2cc(S(=O)(=O)CCC(=O)NCc3ccc(F)cc3)ccc21	i	.
Cc1cccc(N=Cc2cc(Br)cc(Cl)c2O)c1	i	9.3*
Cc1ccc(C2(c3ccc(C)cc3)CC2C(=O)Nc2ccc([N+](=O)[O-])cc2O)cc1 (centres undefined)	-7.8*	-7.8
O=C(Cn1cnc([N+](=O)[O-])n1)N/N=C/c1cc(Cl)ccc1O	i	2.1
O=c1c2cc(Cl)ccc2[nH]c(=S)n1Cc1cccs1	i	5.3*
Cc1nc2ccc(NC(=O)NCc3ccco3)cc2s1	i	0.31
SMILES	KCNQ2 block	KCNQ2 enhance
Cc1ccc(O)c(Nc2nc(-c3ccccc3)nc3ccccc23)c1	i	0.61
O=C(CCC1CCCCC1)NCCN1C2=NC[C@H](Cc3ccc(O)cc3)N2C[C@H]1Cc1ccc(O)cc1	i	0.57
CC(=O)n1cc(N(C(=O)CCl)c2ccc([N+](=O)[O-])cc2)c2ccccc21	i	.
CC1CCN(Cc2c(C(=O)N3CCc4ccccc4C3)nc3ccc(Cl)cn23)CC1	-5.8*	-5.8
O=C(CSc1nnc(COc2ccc(Cl)cc2)o1)N1c2ccccc2CCc2ccccc21	-9.4*	-9.4
O=[N+]([O-])c1ccc(/C=N/Nc2nc(N3CCCCC3)nc(N3CCCCC3)n2)o1	-5.6*	-5.6
CC(Oc1ccc(F)cc1)C(=O)Nc1cc(S(=O)(=O)N2CCOCC2)ccc1N1CCCC1 (centres undefined)	i	0.16
COC(=O)c1sccc1NC(=O)Nc1cccc(F)c1	i	1.7
Cc1cccc(CCNC(=O)CCc2nnc(CCc3ccccc3)o2)n1	i	0.09
Cc1ccc2[nH]c(C(=O)N3CCN(C(c4ccccc4)c4ccccc4)CC3)cc2c1	-5.8*	-5.8
CCOC(=O)C1CCCN(CC(=O)NC2=Nc3ccccc3N=C(C)C2c2ccccc2)C1 (centres undefined)	i	.
NCC1CC2c3ccccc3C1c1ccccc12 (centres undefined)	i	.
CCC(C(=O)OCC(=O)Nc1ccc2[nH]c(=O)[nH]c2c1)c1ccccc1 (centres undefined)	i	1.9
Nc1cc(Cl)ccc1C(=O)OCC(=O)N1CCOCC1	i	.
Oc1ccc(N=Nc2ccccc2-c2nn[nH]n2)c(O)c1	i	1.4
COc1cc(C(=O)N2CCN(C)C(C)C2)ccc1OC1CCN(C(C)=O)CC1 (centres undefined)	i	2.7
CC(=O)N1CCc2cc(S(=O)(=O)CCC(=O)N3CCN(c4cc(C)ccc4C)CC3)ccc21	i	.
N#Cc1nc(COc2ccccc2)oc1N1CCN(Cc2ccccc2)CC1	-6.4*	-6.4
COc1ccc(C(=O)COC(=O)C(CCSC)NC(=O)COc2ccccc2)c(OC)c1 (centres undefined)	i	0.9
CC(C)N1C(=S)N(Cc2ccco2)C(=O)C1CC(=O)Nc1ccccc1 (centres undefined)	i	2.7
CC1CCCN(c2ccc(C(=O)NCc3ccc4c(c3)OCO4)cc2[N+](=O)[O-])C1 (centres undefined)	i	8.3*
